# According to PubChem BioAssay (NCATS):
# Inconclusive results are not listed. The source made the active and inactive calls. The call rests on the fitted dose curve; in most records, active means well fitted inhibition curve with a large enough effect; inconclusive means small, poorly fitted or top-dose-only effect; inactive means flat fitted curve, though single readings scatter.
# Molecular target: Tyrosyl-DNA phosphodiesterase 1 (Homo sapiens) (UniProt Q9NUW8)
# Experiment: Confirmation Assay for Inhibitors of Tyrosyl-DNA Phosphodiesterase (TDP1) (AID 489007); further: nearly all actives have a fitted effect of over 40% in size
# Settings: recombinant human TDP1 enzymatic activity, dose-response
# Summary of the method: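 Compounds are preincubated 15 min at room temperature with 1 nM recombinant human Tdp1. The reaction starts on adding 15 nM FITC-phosphotyrosine DNA substrate, runs 5 min, and is detected by AlphaScreen beads after 10 min.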
# Potency means the concentration at half of the fitted maximal effect.
# Tyrosyl-DNA phosphodiesterase 1 (Homo sapiens), sequence (Q9NUW8 whole entry, looked up): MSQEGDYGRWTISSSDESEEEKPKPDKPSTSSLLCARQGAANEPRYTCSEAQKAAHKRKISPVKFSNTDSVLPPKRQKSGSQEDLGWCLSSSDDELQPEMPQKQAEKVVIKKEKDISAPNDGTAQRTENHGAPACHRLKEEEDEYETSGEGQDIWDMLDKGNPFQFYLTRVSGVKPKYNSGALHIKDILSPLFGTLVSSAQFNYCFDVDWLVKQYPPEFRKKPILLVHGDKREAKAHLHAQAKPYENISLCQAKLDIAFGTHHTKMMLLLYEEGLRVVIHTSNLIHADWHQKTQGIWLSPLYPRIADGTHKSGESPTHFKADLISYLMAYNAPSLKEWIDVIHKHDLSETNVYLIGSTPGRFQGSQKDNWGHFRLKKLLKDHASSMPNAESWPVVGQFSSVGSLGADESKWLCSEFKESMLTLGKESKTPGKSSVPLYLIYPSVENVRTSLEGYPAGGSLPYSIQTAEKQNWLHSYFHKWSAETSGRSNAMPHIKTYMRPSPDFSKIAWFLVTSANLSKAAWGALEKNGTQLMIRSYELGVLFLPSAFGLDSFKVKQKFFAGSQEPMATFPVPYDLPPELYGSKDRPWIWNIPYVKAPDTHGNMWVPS
row,Structure (SMILES),Potency
1,C=C1c2cccc(OC)c2O[C@H](C(=O)OCC)[C@@H]1CCCCCC,0.0251 µM (active)
2,O=C(O)CCC(=O)N(Cc1cccs1)Cc1cccs1,112 µM (active)
3,Cc1ccc(NC(=O)CN2C(=O)S/C(=C\c3ccc(-c4cccc(C(=O)O)c4C)o3)C2=O)cc1,11.2 µM (active)
4,O=C(Nc1cc2c(oc1=O)CCCC2=O)c1ccc(Cl)cc1,31.6 µM (active)
5,O=C1C2C3C=CC(C3)C2C(=O)N1c1ncn[nH]1 (stereo not given),31.6 µM (active)
6,O=C(CSc1nc(NS(=O)(=O)c2ccccc2)cc(=O)[nH]1)Nc1ccc(Cl)cc1,22.4 µM (active)
7,Cc1nn(-c2ccccc2)c(C)c1S(=O)(=O)O,25.1 µM (active)
8,c1ccc(N2N=C(c3cccs3)CC2c2ccco2)cc1 (stereo not given),112 µM (active)
9,CC(=O)NC1=NC(=O)/C(=C/c2cc(C)n(-c3cccc(C(=O)O)c3)c2C)S1,2 µM (active)
10,Cc1ccc(/C=C2/C(=O)c3ccc(C(=O)O)cc3C2=O)o1,14.1 µM (active)
11,O=C(O)c1ccc(/C=C/c2nc3sc4c(c3c(=O)[nH]2)CCC4)cc1,112 µM (active)
12,CCc1oc(C(=O)O)cc1COC,31.6 µM (active)
13,O=C(CSc1nc2ccccc2[nH]1)NC1CCCC1,14.1 µM (active)
14,CCN(CC)Cc1c(O)c(Cl)cc2c(C)cc(=O)oc12,14.1 µM (active)
15,O=C(O)C1C2C=CC3(O2)C1C(=O)N1c2ccccc2C2OCCC2C13 (stereo not given),35.5 µM (active)
16,Cc1nc2ccc(C(=O)O)cc2c2c1CC(C)S2 (stereo not given),31.6 µM (active)
17,COc1ccc(N2Cc3cccc(C(=O)O)c3C2=O)cc1,2.51 µM (active)
18,S=c1[nH]nc(-c2cccnc2)n1/N=C/c1ccc(Br)s1,63.1 µM (active)
19,COc1ccc(CCNC(=O)c2ccc3nc(-c4ccco4)c(-c4ccco4)nc3c2)cc1OC,10 µM (active)
20,CCN(CC)C(=O)COc1ccc2oc(-c3ccco3)cc(=O)c2c1,112 µM (active)

row,Structure (SMILES),Potency
1,COc1ccc(/C=N/N=C2/NC(=O)C(CC(=O)O)S2)cc1OCc1ccc(Cl)cc1Cl (stereo not given),39.8 µM (active)
2,Cc1ccc2cc(C)c3nnc(SCC(=O)NCc4ccco4)n3c2c1,35.5 µM (active)
3,COc1ccc(N2Cc3cccc(C(=O)N4CCN(C(=O)c5ccco5)CC4)c3C2=O)cc1,7.08 µM (active)
4,Nc1ccc(N)c(C(=O)O)c1,0.199 µM (active)
5,CCOc1ccc(N=Cc2c(C)[nH]n(-c3nc4ccccc4[nH]3)c2=O)cc1,31.6 µM (active)
6,COc1ccc(S(=O)(=O)N2Cc3ccccc3CC2C(=O)O)cc1 (stereo not given),12.6 µM (active)
7,OC[C@@H]1[C@@H](c2ccc(Cl)cc2)C(c2cccc(Cl)c2)=NN1c1ccccc1,50.1 µM (active)
8,CCCCC(=O)Nc1ccc(C(=O)NNC(=O)CCc2ccccc2)cc1,100 µM (active)
9,CCOC(=O)N1CCC(N2Cc3cccc(C(=O)NCc4ccc5c(c4)OCO5)c3C2=O)CC1,15.8 µM (active)
10,Cc1ccc(C(=O)O)cc1-n1c(C)cc(C=O)c1C,15.8 µM (active)
11,Cc1ccc(CN2C(=O)N/C(=C\c3ccc(-c4ccc(C(=O)O)cc4C)o3)C2=O)cc1,7.94 µM (active)
12,Cn1c(-n2cccc2)c(-c2c(-c3ccccc3)[nH]c3c2c(=O)[nH]c(=O)n3C)c(=O)[nH]c1=O,100 µM (active)
13,CSc1ccccc1NC(=O)c1noc2c1CCC2,126 µM (active)
14,C=CCCN(Cc1ccccc1)S(=O)(=O)c1ccccc1Br,56.2 µM (active)
15,OC[C@@H]1[C@@H](c2ccccc2)C(c2cccc(Cl)c2)=NN1c1ccccc1,10 µM (active)
16,C=C(C)C(=O)Nc1cccc(C2=NOC3(C2)C[C@H](C(N)=O)N(C(=O)COc2ccc(Cl)cc2)C3)c1 (stereo not given in full),12.6 µM (active)
17,CCCCC[C@H](O)/C=C/[C@@H]1[C@@H](C/C=C\CCCC(=O)OC)[C@@H](O)C[C@H]1O,25.1 µM (active)
18,CCCCNC(=O)COC(=O)c1ccc(Cl)c(S(=O)(=O)N2CCCC2)c1,100 µM (active)
19,CC1=NN(c2ccc(Cl)c(C(=O)O)c2)C(=O)/C1=C\c1ccc(-c2ccc(C(=O)O)cc2)o1,14.1 µM (active)
20,Cc1cc(C=O)c(C)n1-c1cccc(C(=O)O)c1,7.94 µM (active)
